Outcome data for 23 compounds are collected here from PubChem BioAssay (EPA / NIEHS).

The structures appear in SMILES notation. Records with an inconclusive call do not appear. Active and inactive are the calls of the source. Rule for the calls: active = hit-call score of the fitted dose curve at least 0.9, where 1 is the maximum; inconclusive = response in the unintended direction; inactive = score below 0.9.

Read-out in the assay: organic anion transporter (SLCO1B1), SLCO1B1 (gene 10599)
Briefly: CLD_SLCO1B1_48hr: CellzDirect (CLD) Gene Expression Assay for organic anion transporter (SLCO1B1) at 48 hours (AID 2283707). The procedure:
CLD_48hr is a cell-based, multiplexed-readout assay that uses hepatocyte, a human liver primary cell, with measurements taken at 48 hours after chemical dosing in a 96-well plate.CLD_SLCO1B1_48hr is one of 16 assay component(s) measured or calculated from the CLD_48hr assay. It is designed to make measurements of mRNA induction, a form of inducible reporter, as detected with chemiluminescence signals by Quantitative Nuclease Protection Assay (qNPA) technology.Data from the assay component CLD_SLCO1B1_48hr was analyzed at the endpoint, CLD_SLCO1B1_48hr, in the positive analysis fitting direction relative to DMSO as the negative control and baseline of activity. Using a type of inducible reporter, gain-of-signal activity can be used to understand changes in the reporter gene as they relate to the gene SLCO1B1. Furthermore, this assay endpoint can be referred to as a primary readout. To generalize the intended target to other relatable targets, this assay endpoint is annotated to the transporter intended target family, where subfamily is organic anion transporter.
Human hepatocyte cultures were treated daily for two consecutive days with fresh dosing solutions containing appropriate concentrations of the 320 ToxCast chemicals (chemical identities were blinded to CellzDirect and other ToxCast collaborators), vehicle control (0.2% DMSO), and positive control inducers as summarized in Table 1. Due to the large number of treatment groups and chemicals examined, the ToxCast chemicals were divided into two groups (spanning two independent cultures of hepatocytes from separate donor preparations (Hu778: ToxCast plates 1 and 2; Hu776: ToxCast plates 3 and 4). Each preparation of human hepatocyte cultures was treated with respective vehicle control, medium only control, set of six positive controls/reference chemicals for the five hepatic receptor pathways, and a subset of eight of the ToxCast chemicals (indoxacarb, pyrithiobac-sodium, norflurazon, cyhalofop-butyl, methomyl, thiram, acetochlor, and propiconazole). These replicate data, coupled with internal replicates designed within the blinded ToxCast chemical library, provided additional data to evaluate interindividual differences between hepatocyte preparations and their potential impact on chemical profiles.Cell morphology and integrity were evaluated using phase-contrast microscopy as an indicator of hepatocyte cell health (Tyson & Green, 1987). Cultures for each treatment group (i.e., media, vehicle [0.2% DMSO], positive control inducers [multiple concentrations], and the ToxCast chemicals [multiple concentrations]) were observed and cell morphology was assessed relative to vehicle control cultures at each harvest time point (0, 6, 24, or 48 h). […] Images were evaluated at the conclusion of the study to assess changes in cell integrity and account for the effects of chemical exposure on uncharacteristic changes in concentration-dependent gene expression profiles. The results from these determinations of apparent cytotoxicity were annotated (yes/no) alongside the corresponding qNPA data for reference.At the conclusion of each treatment period, hepatocyte cultures (96-well) were washed with 1 volume of HBSS, lysed by addition of 25 ul ArrayPlate lysis buffer (HTG, Tucson, AZ), and 70 ul/well of Denaturation Oil, denatured by incubation at 95C for 10 min, and frozen at approximately -70C until analysis by nuclease protection assay (qNPA) (Roberts et al., 2007). For qNPA analysis, cell lysates were thawed at 50C for approximately 30 min, qNPA probes were added, and samples were incubated at 95C for 10 min to begin the detection process by denaturing the target RNA, dissociating the duplexes and secondary structure hybridization. At the conclusion of the hybridization period, S1 nuclease reagent was added to each sample to digest all nonprotected nucleotides at 50C for 60-90 min. […]
For the compound `CCNc1nc(N)nc(Cl)n1`, the call was inactive.
In the case of `COc1c(Cl)ccc(Cl)c1C(=O)O` it was “inactive”.
For the compound `CCOC(=O)[C@H](C)Oc1ccc(Oc2nc3ccc(Cl)cc3o2)cc1`, the outcome was inactive.
The result for `CCSC(=O)N(CC(C)C)CC(C)C` reads “inactive”; that for `CCOC(=O)C(C)Oc1ccc(Oc2cnc3cc(Cl)ccc3n2)cc1` (stereo not drawn), “inactive”.
The result for `CCCCOC(=O)C(C)Oc1ccc(Oc2ccc(C(F)(F)F)cn2)cc1` (stereo not drawn) reads “inactive”; that for `CCCCC(CC)COC(=O)c1ccccc1C(=O)O` (stereo not drawn), “inactive”; that for `CSC(=O)c1cccc2nnsc12`, “inactive”.
The result for `c1ccc(Nc2ccccc2)cc1` reads “inactive”; that for `COC(=O)CSc1cc(N=c2sc(=O)n3n2CCCC3)c(F)cc1Cl`, “inactive”; that for `CCC(C)OC(=O)N1CCCCC1CCO` (stereo not drawn), “inactive”.
Turning to `COC(=O)c1cccc(C)c1S(=O)(=O)NC(=O)Nc1nc(OCC(F)(F)F)nc(N(C)C)n1`, the result was inactive.
In the case of `CCC(O)=C1C(=O)CC(C(=O)O)CC1=O` (stereo not drawn) it was “inactive”; in that of `CCCCOC(=O)[C@@H](C)Oc1ccc(Oc2ccc(C(F)(F)F)cn2)cc1`, “inactive”; in that of `CCCOC(=O)NCCCN(C)C`, “inactive”.
In the case of `CCCN(CCC)C(=O)SCC` it was “inactive”; in that of `CCOC(=O)NCCOc1ccc(Oc2ccccc2)cc1`, “inactive”; in that of `C#CCOC(=O)[C@@H](C)Oc1ccc(Oc2ncc(Cl)cc2F)cc1`, “inactive”.
With `OB(O)O`, the compound was called inactive.
Take `CC(C)(c1ccc(O)cc1)c1ccc(O)cc1`: the call was inactive.
Regarding `COC(=O)c1ccccc1S(=O)(=O)NC(=O)Nc1nc(OC(F)F)cc(OC(F)F)n1`, the outcome was inactive.
The result for `CCCOC(=O)c1ccc(C(=O)OCCC)nc1` reads “inactive”.
In the case of `COCCO` it was “inactive”.
